Test results taken from PubChem BioAssay (Tox21).
Records with an inconclusive call do not appear. Entries that show only a call come without a potency. Calls of active or inactive are those of the source. The call rests on the fitted dose curve.
Potency means the concentration at half of the fitted maximal effect.

Experiment: p53 small molecule agonists, cell-based qHTS assay with rat liver microsomes: qHTS cell viability counter screen (AID 1963580); further: nearly all actives have a fitted effect of over 45% in size
Details: p53RE-bla HCT-116 + rat microsomes, ATP viability, 16 h; series mostly up to 66 µM
Source text: National Center for Advancing Translational Sciences [NCATS]
Division of Preclinical Innovation [DPI]
U.S. Environmental Protection Agency [EPA]
National Institutes of Environmental Health Sciences [NIEHS]
National Toxicology Program [NTP]
U.S. Food and Drug Administration [FDA]
p53, a tumor suppressor protein, is activated following cellular insult, including DNA damage and other cellular stresses. The activation of p53 regulates cell fate by inducing DNA repair, cell cycle arrest, apoptosis, or cellular senescence. The activation of p53, therefore, is a good indicator of DNA damage and other cellular stresses. The CellSensor p53RE-bla HCT-116 cell line contains a stably integrated beta-lactamase reporter gene under control of the p53 response elements. The activation of the reporter gene under culture conditions can be detected by fluorescence intensity. This cell line was used to screen the Tox21 10K compound library in the condition of presence of rat liver microsomes and to identify agonists that activate the p53 signaling pathway after in vitro metabolic activation (Ooka et al., Archive of Toxicology 96:1975-1987, 2022). The cytotoxicity of the Tox21 compound library against the p53 RE-bla HCT-116 cell line was tested in parallel by measuring the intra cellular ATP content in the same wells.
Tox21 Assay Protocol Summary:
The p53RE-bla cells were dispensed at 4,000cells/3ul/well in 1536-well black-clear bottom plates. After the assay plates were incubated at 37 C, 5% CO2 incubator for 5 hours, 23 nL of compounds dissolved in DMSO, positive controls or DMSO only was transferred to the assay plate. Following compound addition, 3 uL of rat liver microsomes (Molecular Toxicology, Boone, NC) at final concentration of 0.5 mg/mL and 1uL of B-Nicotinamide adenine dinucleotide 2'-phosphate (NADPH) at final concentration of 0.5 mg/mL were transferred to the assay plate. The plates were incubated at 37 C for 16 hours. 1 uL of LiveBLAzer detection mixture was added to each well and the plates were incubated at room temperature in the dark for 2 h. Fluorescence intensity at 460 and 530 nm emission and 405 nm excitation were measured by an Envision plate reader. For cell viability readout that measures cytotoxicity, 4 ul/well of CellTiter-Glo reagent was added into the assay plates using a Flying Reagent Dispenser. After 30 min incubation at room temperature, the luminescence intensity in the plates was measured using a ViewLux plate reader.
For `CCCCCCCCCCCCN(CCCCCCCCCCCC)CCCCCCCCCCCC`, the Potency was “inactive”. With `COc1cc(NC(C)CCCN)c2ncccc2c1` (stereo not given) the Potency was “inactive”. In the case of `CC(C)=CCOc1ccc(/C=C/C(=O)c2ccc(OCC=C(C)C)cc2OCC(=O)O)cc1`, the Potency is reported as “inactive”. With `CN(C)c1ccc(C=O)cc1` the Potency was “inactive”. In the case of `CCOc1ccc(NC(N)=O)cc1`, the Potency is reported as “inactive”. With `Cc1nc2c([nH]1)c(=O)n(C)c(=O)n2Cc1ccco1` the Potency was “inactive”. For `C=CC(C)(CCC=C(C)C)OC(=O)CC(C)C` (stereo not given), the Potency was “inactive”. In the case of `COc1ccc(Cc2cnc(N)nc2N)cc1OC`, the Potency is reported as “inactive”. In the case of `O=C=Nc1ccc(Cl)c(Cl)c1`, the Potency is reported as “inactive”. For `CCC[Si](OC)(OC)OC`, the Potency was “inactive”. With `C/C(C=O)=C\c1ccccc1` the Potency was “inactive”. For `Cc1ccc(O)c(O)c1`, the Potency was “inactive”. In the case of `CC1(CO)CN(c2ccccc2)NC1=O` (stereo not given), the Potency is reported as “inactive”. In the case of `NC(N)=N/N=C/c1c(Cl)cccc1Cl`, the Potency is reported as “inactive”. In the case of `CC1=CCCC(C)(C)C12CCC(C)O2` (stereo not given), the Potency is reported as “inactive”. With `NCCCOCCOCCOCCCN` the Potency was “inactive”. For `CC(=O)[O][Al]`, the Potency was “inactive”. For `CCN1CCN(C(=O)N[C@@H](C(=O)N[C@@H]2C(=O)N3C(C(=O)O)=C(CSc4nnnn4C)CS[C@H]23)c2ccc(O)cc2)C(=O)C1=O`, the Potency was “inactive”. For `O=c1cc(O)c(Cl)c[nH]1`, the Potency was “inactive”. For `C/C=C/C(=O)C1=C(C)CCCC1(C)C`, the Potency was “inactive”. In the case of `CC(=O)OC(C(=O)c1ccccc1)c1ccccc1` (stereo not given), the Potency is reported as “inactive”. For `C=C1c2cccc(O)c2C(O)=C2C(=O)[C@]3(O)C(O)=C(C(N)=O)C(=O)[C@@H](N(C)C)[C@@H]3[C@@H](O)[C@H]12`, the Potency was “inactive”. In the case of `O=C(CN1CCNCC1)NC1CCCCC1`, the Potency is reported as “inactive”. For `OCCc1ccncc1`, the Potency was “inactive”. With `CC/C=C\C/C=C\C/C=C\CCCCCCCC(=O)OCC` the Potency was “inactive”. For `CC(Cc1ccccc1)(NC(=O)CN)c1ccccc1` (stereo not given), the Potency was “inactive”. With `CC(=O)CC(=O)Nc1ccc(S(=O)(=O)O)cc1` the Potency was “inactive”. For `Cc1ccc(O)c(C(=O)c2ccccc2)c1`, the Potency was “inactive”. With `CCCCCCCCn1sc(Cl)c(Cl)c1=O` the Potency was 36.3 µM (active). In the case of `CC(=O)Oc1ccc(C(=C2CCCCC2)c2ccc(OC(C)=O)cc2)cc1`, the Potency is reported as “inactive”. With `O=C(O)Cc1ccc(Cl)cc1Cl` the Potency was “inactive”. With `CCOC(=O)Nc1ccc2c(c1)N(C(=O)CCN1CCOCC1)c1ccccc1S2` the Potency was “inactive”. In the case of `O=[N+]([O-])C1(Br)COCOC1`, the Potency is reported as “inactive”. With `CC(=O)OCC(=O)[C@@]12OC(C)(C)O[C@@H]1C[C@H]1[C@@H]3C[C@H](F)C4=CC(=O)C=C[C@]4(C)[C@@]3(F)[C@@H](O)C[C@@]12C` the Potency was “inactive”. With `C/C(CC(C)C)=N\O` the Potency was “inactive”. With `Nc1cccc(O)c1` the Potency was “inactive”. With `CC(C)(C)C1=CC(=O)C=C(C(C)(C)C)C1=O` the Potency was “inactive”. In the case of `SCCc1cnccn1`, the Potency is reported as “inactive”. With `CCCC(CC)c1ccccc1` (stereo not given) the Potency was “inactive”. For `C[C@H]1COc2c(C3(N)CC3)c(F)cc3c(=O)c(C(=O)O)cn1c23`, the Potency was “inactive”.
